According to PubChem BioAssay:
Calls of active or inactive are those of the source. Unless noted, the rule behind the calls is not given here.

Tests used:
[1] = anti-His antibody binders, primary screen, artefact control for SMM control protein annotation, biochemical, small-molecule microarray, 635 nm fluorescence (AID 1128); conditions: anti-His Alexa647 antibody binding, higher = more signal;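 note: score merges feature fluorescence with signal-to-noise for each printed compound spot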
[2] = test system: Human papillomavirus type 1a E7 protein (residues 1-88); test: HPV1a E7 small-molecule binders, primary screen, biochemical, small-molecule microarray, residues 1-88, 635 nm (AID 1129); conditions: small-molecule microarray binding, fluorescence 635 nm; higher = more signal
[3] = target: Focal adhesion kinase 1 (Homo sapiens) (UniProt Q05397); test: small-molecule microarray binders of FAK, primary screen, biochemical, 635/667 nm fluorescence, BSA, DTT (AID 1130); conditions: PTK2 binding, 635 nm fluorescence, higher = more signal;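 note: composite of spot emission at 667 nm and signal to noise over triplicate slides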
[4] = test system: Fibrinogen (Alexa647-labelled); test: fibrinogen binders on compound microarrays, profiling panel, artefact control for SMM control-protein annotation, biochemical, small-molecule microarray, 635/667 nm fluorescence (AID 1131); conditions: fibrinogen-A647 binding fluorescence, higher = more signal;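 note: z-score merges 667 nm fluorescence with per-spot signal-to-noise over triplicate slides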
[5] = target: Follistatin (Homo sapiens) (UniProt P19883); test: follistatin binders on small-molecule microarrays, primary screen, biochemical, small-molecule microarray, 635/667 nm fluorescence (AID 1132); conditions: FST binding, 635 nm fluorescence, higher = more signal
[6] = target: Fibroblast growth factor 2 (Homo sapiens) (UniProt P09038); test: FGF2 binders on small-molecule microarrays, primary screen, biochemical, small-molecule microarray, 635/667 nm fluorescence (AID 1133); conditions: small-molecule microarray binding, FGF2, fluorescence 635/667; higher = more signal
[7] = mitochondrial membrane potential change in A549 cells, profiling panel, cell-based, JC-1 fluorescence, basal, 24 h, 100 nL (AID 1138); conditions: higher = more signal;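 note: A549 lung adenocarcinoma cells under basal conditions with no added stimulus; test concentration not given here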
[8] = test system: Lefty1; test: Lefty1 binders on small-molecule microarrays, primary screen, biochemical, small-molecule microarray, 635/667 nm fluorescence (AID 1139); conditions: small-molecule microarray binding, fluorescence 635/667; higher = more signal
[9] = test system: wheat germ agglutinin (Triticum aestivum), Alexa647-labelled; test: wheat germ agglutinin binders on compound microarrays, profiling panel, artefact control for SMM control-protein annotation, biochemical, small-molecule microarray, 635/667 nm fluorescence (AID 1140); conditions: WGA-A647 binding, 635 nm fluorescence, higher = more signal;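 note: score merges 667 nm feature emission with signal to noise over triplicate slides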
[10] = target: Luciferin 4-monooxygenase (Photinus pyralis) (UniProt P08659); test: firefly luciferase enzyme inhibitors, primary screen, biochemical, luminescence, purified enzyme, 2006 set (AID 1141); conditions: SteadyGlo luminescence, 30 min, higher = more signal, called active from +8 up or from −8 down;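 note: cell-free assay with purified firefly luciferase at 100 ng per well in PBS; test concentration not given here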
[11] = test system: Wnt5a (protein binding on small-molecule microarray); test: Wnt5a binders on small-molecule microarray, primary screen, biophysical, 635/667 nm fluorescence (AID 1142); conditions: 635 nm fluorescence, higher = more signal;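 note: fluorescence read at 667 nm with signal to noise per printed feature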
[12] = cell viability in Huh7 cells, primary screen, cytotoxicity control for HCV replication inhibitor project, CellTiter-Glo luminescence, basal, 48 h (AID 1143); conditions: Huh7 HCV replicon, higher = more signal, called active from +8 up or from −8 down;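 note: Huh7 hepatoma cells carrying a hepatitis C replication reporter with no stimulus; test concentration not given here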
[13] = P. aeruginosa biofilm formation inhibitors, primary screen, PAO1 strain, BacTiter-Glo luminescence, LB-PBS (AID 1144); conditions: 12 h, higher = more signal
[14] = CREB reporter modulators without forskolin, primary screen, cell-based, PC12, CRE-LacZ reporter, unstimulated (AID 1145); conditions: no forskolin, luminescence, 4.5 h, higher = more signal, called active from +8 up or from −8 down
[15] = CREB reporter modulators under forskolin, primary screen, cell-based, PC12, CRE-LacZ reporter, forskolin-stimulated (AID 1146); conditions: luminescence, 4.5 h, higher = more signal, called active from +8 up or from −8 down;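 note: PC12 cells with 6xCRE LacZ reporter stimulated by forskolin 10 µM; beta-galactosidase reporter signal reflecting CREB driven transcription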
[16] = target: Streptavidin (Streptomyces avidinii) (UniProt P22629); test: streptavidin binders on small-molecule microarray, primary screen, artefact control for SMM compound annotation, biophysical, 635/667 nm fluorescence (AID 1147); conditions: streptavidin binding, higher = more signal;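 note: signal reflects streptavidin binding to arrayed compounds as a control protein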
[17] = small-molecule binders of probe aInhba, primary screen, biochemical, small-molecule microarray, 635/667 nm fluorescence (AID 1148); conditions: higher = more signal;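 note: score merges 667nm spot fluorescence with signal-to-noise for antibody binding to printed compounds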
[18] = target: Torsin-1A (Homo sapiens) (UniProt O14656); test: torsin A binders from cell lysate, primary screen, small-molecule microarray, wild-type, 635/667 nm (AID 1149); conditions: COS7 hTOR1A-WT lysate, 635 nm fluorescence, higher = more signal
[19] = target: Torsin-1A (Homo sapiens) (UniProt O14656); test: small-molecule binders of mutant TOR1A in lysate, primary screen, cell lysate, small-molecule microarray, COS7 lysate, 635/667 nm fluorescence (AID 1150); conditions: COS7 hTOR1A mutant lysate, 635 nm fluorescence, higher = more signal;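 note: score pools 667 nm emission and signal to noise measuring lysate protein binding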
[20] = test system: Sonic hedgehog protein (Shh); test: small-molecule binders of Shh protein, primary screen, biochemical, small-molecule microarray, 635/667 nm fluorescence (AID 1151); conditions: small-molecule microarray binding, 635 nm fluorescence; higher = more signal;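 note: Shh protein binding to compounds spotted on small-molecule microarray slides; score combines spot fluorescence intensity with signal-to-noise across triplicate slides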

Chain of Streptavidin (Streptomyces avidinii) (P22629 whole entry, looked up): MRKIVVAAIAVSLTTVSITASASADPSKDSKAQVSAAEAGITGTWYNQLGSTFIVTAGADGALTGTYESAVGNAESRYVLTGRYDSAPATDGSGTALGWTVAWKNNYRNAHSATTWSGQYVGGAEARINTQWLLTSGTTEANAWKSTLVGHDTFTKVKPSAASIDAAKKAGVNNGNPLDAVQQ
Chain of Follistatin (Homo sapiens) (P19883 whole entry, looked up): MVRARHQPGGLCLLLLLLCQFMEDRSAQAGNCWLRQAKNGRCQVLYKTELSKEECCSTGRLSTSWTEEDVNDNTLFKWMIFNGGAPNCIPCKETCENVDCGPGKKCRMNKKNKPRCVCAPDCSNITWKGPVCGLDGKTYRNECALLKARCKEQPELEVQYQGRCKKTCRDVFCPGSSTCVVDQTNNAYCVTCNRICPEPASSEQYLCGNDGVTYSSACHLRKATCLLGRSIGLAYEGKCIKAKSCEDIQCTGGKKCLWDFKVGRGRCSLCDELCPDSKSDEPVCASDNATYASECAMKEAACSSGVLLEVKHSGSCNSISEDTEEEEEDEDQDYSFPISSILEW
Chain of Torsin-1A (Homo sapiens) (O14656 whole entry, looked up): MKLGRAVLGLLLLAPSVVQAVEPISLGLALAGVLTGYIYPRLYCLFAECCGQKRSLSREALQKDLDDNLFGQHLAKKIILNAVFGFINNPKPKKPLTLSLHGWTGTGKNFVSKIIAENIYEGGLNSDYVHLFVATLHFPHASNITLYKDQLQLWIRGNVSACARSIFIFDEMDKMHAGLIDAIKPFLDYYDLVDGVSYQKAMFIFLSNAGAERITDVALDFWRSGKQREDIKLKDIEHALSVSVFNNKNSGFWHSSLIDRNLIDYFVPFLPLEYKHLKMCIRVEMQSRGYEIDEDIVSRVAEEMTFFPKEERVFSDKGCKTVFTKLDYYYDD
Chain of Fibroblast growth factor 2 (Homo sapiens) (P09038 whole entry, looked up): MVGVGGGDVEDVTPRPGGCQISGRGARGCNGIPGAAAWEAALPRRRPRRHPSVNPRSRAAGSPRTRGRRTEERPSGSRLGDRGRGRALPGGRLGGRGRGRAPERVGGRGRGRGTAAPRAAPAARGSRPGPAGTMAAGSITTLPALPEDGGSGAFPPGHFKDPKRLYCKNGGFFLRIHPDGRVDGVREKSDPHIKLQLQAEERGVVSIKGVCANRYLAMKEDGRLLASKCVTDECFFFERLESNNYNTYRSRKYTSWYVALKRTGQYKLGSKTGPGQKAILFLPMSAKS
Chain of Luciferin 4-monooxygenase (Photinus pyralis) (P08659 whole entry, looked up): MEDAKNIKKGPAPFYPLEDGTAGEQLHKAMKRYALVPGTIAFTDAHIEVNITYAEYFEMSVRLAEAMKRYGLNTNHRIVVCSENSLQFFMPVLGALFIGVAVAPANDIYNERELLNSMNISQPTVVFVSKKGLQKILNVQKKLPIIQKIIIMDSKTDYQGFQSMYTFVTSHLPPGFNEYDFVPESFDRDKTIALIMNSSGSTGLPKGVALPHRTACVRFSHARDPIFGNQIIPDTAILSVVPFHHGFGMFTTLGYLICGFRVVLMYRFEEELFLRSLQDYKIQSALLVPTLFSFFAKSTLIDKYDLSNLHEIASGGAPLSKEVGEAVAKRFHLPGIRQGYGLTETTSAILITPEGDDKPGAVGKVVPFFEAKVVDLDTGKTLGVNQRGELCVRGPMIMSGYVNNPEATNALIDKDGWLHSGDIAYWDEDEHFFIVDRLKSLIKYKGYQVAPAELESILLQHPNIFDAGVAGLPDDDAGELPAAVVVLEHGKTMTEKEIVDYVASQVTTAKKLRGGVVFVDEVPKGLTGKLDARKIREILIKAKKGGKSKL
Chain of Focal adhesion kinase 1 (Homo sapiens) (Q05397 whole entry, looked up): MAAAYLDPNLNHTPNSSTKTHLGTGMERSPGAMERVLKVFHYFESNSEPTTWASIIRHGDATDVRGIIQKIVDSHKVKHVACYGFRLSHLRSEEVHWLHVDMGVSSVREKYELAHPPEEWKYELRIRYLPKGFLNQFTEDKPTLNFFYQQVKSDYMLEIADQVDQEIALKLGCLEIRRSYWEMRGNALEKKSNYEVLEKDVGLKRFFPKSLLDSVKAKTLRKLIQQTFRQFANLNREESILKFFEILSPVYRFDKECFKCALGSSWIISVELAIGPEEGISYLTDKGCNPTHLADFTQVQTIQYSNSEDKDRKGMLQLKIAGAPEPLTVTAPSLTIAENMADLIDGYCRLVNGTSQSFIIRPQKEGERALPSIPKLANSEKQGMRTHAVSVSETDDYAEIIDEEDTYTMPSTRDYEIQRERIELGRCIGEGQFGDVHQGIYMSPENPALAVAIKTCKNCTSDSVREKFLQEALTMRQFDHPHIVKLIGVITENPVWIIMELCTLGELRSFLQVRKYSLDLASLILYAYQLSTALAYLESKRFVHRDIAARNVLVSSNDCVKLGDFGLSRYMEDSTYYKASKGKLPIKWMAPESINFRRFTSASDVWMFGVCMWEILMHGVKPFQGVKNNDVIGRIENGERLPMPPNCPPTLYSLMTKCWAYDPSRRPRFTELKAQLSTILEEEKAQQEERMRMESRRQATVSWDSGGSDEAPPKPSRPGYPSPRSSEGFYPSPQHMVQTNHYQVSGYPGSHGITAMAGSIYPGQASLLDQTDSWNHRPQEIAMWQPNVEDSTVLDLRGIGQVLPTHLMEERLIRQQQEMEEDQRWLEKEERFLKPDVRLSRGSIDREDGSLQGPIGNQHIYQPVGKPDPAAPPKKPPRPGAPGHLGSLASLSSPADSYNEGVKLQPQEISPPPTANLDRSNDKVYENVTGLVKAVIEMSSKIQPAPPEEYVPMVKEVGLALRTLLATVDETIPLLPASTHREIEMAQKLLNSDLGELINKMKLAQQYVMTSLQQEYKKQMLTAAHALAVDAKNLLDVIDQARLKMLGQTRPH

Compound | composite z-score [1] | composite z-score [2] | composite z-score [3] | composite z-score [4] | composite z-score [5] | composite z-score [6] | z-score [7] | composite z-score [8] | composite z-score [9] | z-score [10] | composite z-score [11] | z-score [12] | z-score [13] | z-score [14] | z-score [15] | composite z-score [16] | composite z-score [17] | composite z-score [18] | composite z-score [19] | composite z-score [20]
CN1C(=O)C2C=CC(C(O)c3cccs3)N(Nc3ccccc3)C2C1=O (stereo not given) | 0.803 | 1.16 | 0.251 | 0.024 | 0.492 | -0.294 | 0.0177 | 0.249 | 0.508 | -0.0014 (inactive) | 0.455 | 0.593 (inactive) | -0.0101 (inactive) | 0.426 (inactive) | 0.711 (inactive) | 0.389 | 0.406 | 0.757 | 0.738 | 0.251
COC(=O)[C@@]1(Cc2ccccc2)[C@H]2c3cc(C(=O)N4CCCC4)n(Cc4cccc5ccccc45)c3C[C@H]2CN1C(=O)c1ccccc1 | 2.46 | 1.17 | 0.971 | 0.51 | 0.184 | -0.0086 | 1.11 | -0.922 | 1.29 | 1.4 (inactive) | 1.67 | -2.97 (inactive) | 0.786 (inactive) | 1.73 (inactive) | 0.941 (inactive) | 2.82 | 1.52 | -0.0124 | 0.669 | -0.27
CCOC(=O)C[C@H]1[C@H](OC(=O)Cc2ccc3c(c2)OCO3)[C@@H](NC(=O)c2ccc(-c3ccccc3)cc2)c2cc(OCCCO)ccc2N1C(=O)c1ccc2ccccc2n1 | 0.0542 | 0.242 | 0.179 | 0.368 | 0.46 | -0.0919 | -0.728 | 0.278 | 0.132 | 0.74 (inactive) | 0.317 | -4.97 (inactive) | -0.157 (inactive) | 4.93 (inactive) | -0.87 (inactive) | 1.41 | -0.231 | -0.184 | 0.438 | 0.0508
CC(C)c1ccc(NN2C(C(O)c3cc(C(F)(F)F)cc(C(F)(F)F)c3)C=CC3C(=O)N(c4ccccc4)C(=O)C32)cc1 (stereo not given) | 0.444 | 1.22 | 0.579 | 0.975 | -0.105 | -0.313 | -0.731 | -0.842 | 1.13 | 0.0708 (inactive) | -0.0702 | -2.86 (inactive) | -1.4 (inactive) | -0.322 (inactive) | 0.849 (inactive) | 0.759 | 0.0001 | -0.283 | 0.843 | -0.254
COC(=O)[C@@]1(Cc2ccc(F)cc2)[C@H]2c3cc(C(=O)N(C)C)n(CC4CC4)c3C[C@H]2CN1C(=O)c1ccccc1 | 1.54 | 1.21 | -0.0938 | 0.94 | 0.581 | -0.272 | 0.524 | -0.12 | 1.08 | 0.184 (inactive) | 1.96 | -2.68 (inactive) | 0.163 (inactive) | 1.54 (inactive) | 0.581 (inactive) | 1.79 | 1.56 | -0.532 | 0.224 | -1.04
COCCOC(=O)N1C(=O)[C@@]2(c3cc(C#Cc4ccc(OC)cc4)ccc31)[C@H](C(=O)N1CCCCCCC1)[C@H]1C(=O)O[C@H](c3ccccc3)[C@H](c3ccccc3)N1[C@@H]2c1ccc(OCCO)cc1 | 0.885 | 0.94 | 0.409 | 0.905 | 1.58 | 2.1 | -0.951 | 1.36 | 1.32 | -2.56 (inactive) | 0.812 | -4.68 (inactive) | -1.97 (inactive) | 0.0857 (inactive) | -0.66 (inactive) | 1.67 | 1.82 | 1.12 | 1.06 | 2.15
COC(=O)c1c(CC[C@@H](CO)NC(=O)N[C@H](Cn2cc(Cc3ccccc3)nn2)C(C)C)oc(C(C)=O)c1C(=O)OC | 0.583 | 0.641 | -0.0225 | 0.519 | 1.29 | 1.51 | 0.0865 | 1.24 | 0.261 | -0.0001 (inactive) | 0.367 | -2.8 (inactive) | -0.973 (inactive) | 0.904 (inactive) | -1.21 (inactive) | -0.166 | -0.0759 | -0.372 | 0.882 | 2.1
COC(=O)[C@@]1(Cc2ccc(F)cc2)[C@@H]2[C@@H](CC(=O)[C@H]2CC(=O)C(=O)N(C)C)CN1C(=O)c1ccccc1 | 1.49 | 1.24 | 0.138 | 1.01 | 0.959 | -0.213 | 0.432 | -0.198 | 1.22 | 1.28 (inactive) | 0.618 | -2.42 (inactive) | 0.215 (inactive) | 0.576 (inactive) | 0.245 (inactive) | 1.91 | 0.242 | 0.447 | 0.884 | -0.552
C=CCN(Cc1ccccc1)C(=O)C(c1cccs1)N(CCOCCO)C(=O)/C=C\C(=O)O (stereo not given) | -0.187 | -0.92 | -0.374 | -2.2 | -2.64 | -2.43 | 0.316 | -2.47 | -0.47 | -3.93 (inactive) | -1.17 | -0.247 (inactive) | -1.93 (inactive) | -1.58 (inactive) | -0.949 (inactive) | -1.28 | -0.34 | -3.64 | -3.08 | -0.933
